Active and inactive are the calls of the source. Rule for the calls: active = hit-call score of the fitted dose curve at least 0.9, where 1 is the maximum; inactive = score below 0.9.
Experiments:
[1] = ATG_Ets_CIS: Attagene CIS-FACTORIAL HepG2 Assay for human Erythroblast Transformation Specific (ETS) (AID 2282941); conditions: HepG2 ETS cis-reporter transcription, actives raise or lower the signal
Method in brief: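 HepG2 cells transfected with multiple cis-regulated reporter units measuring endogenous ETS-driven transcription, 24 h after dosing. Reporter mRNA quantified by RT-PCR with capillary electrophoresis; bidirectional fit relative to DMSO.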

[2] = target: Hepatocyte nuclear factor 3-beta (Homo sapiens) (UniProt Q9Y261); experiment: ATG_FoxA2_CIS: Attagene CIS-FACTORIAL HepG2 Assay for human Forkhead box A2 (FOXA2) (AID 2282942); conditions: HepG2 cis-reporter transcription factor activity, 24 h; actives raise or lower the signal
Hepatocyte nuclear factor 3-beta (Homo sapiens), sequence (Q9Y261 whole entry, looked up): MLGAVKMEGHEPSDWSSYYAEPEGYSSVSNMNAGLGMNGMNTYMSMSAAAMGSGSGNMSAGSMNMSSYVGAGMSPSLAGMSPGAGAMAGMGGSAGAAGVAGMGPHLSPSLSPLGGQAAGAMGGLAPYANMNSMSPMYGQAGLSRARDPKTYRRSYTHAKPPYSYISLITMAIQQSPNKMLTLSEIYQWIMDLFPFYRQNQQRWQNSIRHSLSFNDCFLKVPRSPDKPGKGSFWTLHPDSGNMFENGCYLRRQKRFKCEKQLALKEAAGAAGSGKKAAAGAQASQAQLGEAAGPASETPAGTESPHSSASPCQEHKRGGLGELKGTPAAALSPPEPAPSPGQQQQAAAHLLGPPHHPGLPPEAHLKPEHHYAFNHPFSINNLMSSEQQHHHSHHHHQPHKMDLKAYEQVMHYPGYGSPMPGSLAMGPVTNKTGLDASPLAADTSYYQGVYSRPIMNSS
Method in brief: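 Multiplexed cis-element reporter assay in transiently transfected HepG2. Twenty-four hours post-dosing, RNA was reverse-transcribed, amplified, FAM-labelled, HpaI-digested and separated by CE. Activity gain or loss relative to DMSO.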

[3] = ATG_FoxO_CIS: Attagene CIS-FACTORIAL HepG2 Assay for human Forkhead box O (FoxO) (AID 2282943); conditions: HepG2 Attagene cis-reporter, FoxO element, mRNA; actives raise or lower the signal
Method in brief: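 Endogenous transcription factor activity read from multiplexed cis-promoter reporter transcripts in transiently transfected HepG2, 24 h after dosing. Reporter RNA measured via RT-PCR plus capillary electrophoresis of FAM-labeled products; gain or loss relative to DMSO.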

[4] = ATG_GATA_CIS: Attagene CIS-FACTORIAL HepG2 Assay for human GATA Binding Protein (AID 2282944); conditions: HepG2 GATA cis-element reporter, Attagene multiplex mRNA; actives raise or lower the signal
Method in brief: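 Transfected cis-reporter HepG2 cells were treated with chemicals for 24 hours. Total RNA was then converted to cDNA, amplified with reporter-specific primers and analysed by fluorescent capillary electrophoresis, using DMSO-treated wells as baseline.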

[5] = ATG_GLI_CIS: Attagene CIS-FACTORIAL HepG2 Assay for human Zinc Finger Protein GLI1 (AID 2282945); conditions: HepG2, Attagene cis-factorial reporter mRNA, GLI element; actives raise or lower the signal
Method in brief: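 Bidirectional curve fits relative to DMSO, using reporter mRNA levels from RT-PCR plus capillary electrophoresis. Cells were HepG2 transiently carrying cis-regulated reporter constructs, harvested 24 h after dosing.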

[6] = target: Bile acid receptor (Homo sapiens) (UniProt Q96RI1); experiment: ATG_IR1_CIS: Attagene CIS-FACTORIAL HepG2 Assay for human Nuclear Receptor Subfamily 1 Group H Member 4 (NR1H4), IR1 submotif (AID 2282946); conditions: IR1 reporter transcription, actives raise or lower the signal
Bile acid receptor (Homo sapiens), sequence (Q96RI1 whole entry, looked up, the tested form may be a part): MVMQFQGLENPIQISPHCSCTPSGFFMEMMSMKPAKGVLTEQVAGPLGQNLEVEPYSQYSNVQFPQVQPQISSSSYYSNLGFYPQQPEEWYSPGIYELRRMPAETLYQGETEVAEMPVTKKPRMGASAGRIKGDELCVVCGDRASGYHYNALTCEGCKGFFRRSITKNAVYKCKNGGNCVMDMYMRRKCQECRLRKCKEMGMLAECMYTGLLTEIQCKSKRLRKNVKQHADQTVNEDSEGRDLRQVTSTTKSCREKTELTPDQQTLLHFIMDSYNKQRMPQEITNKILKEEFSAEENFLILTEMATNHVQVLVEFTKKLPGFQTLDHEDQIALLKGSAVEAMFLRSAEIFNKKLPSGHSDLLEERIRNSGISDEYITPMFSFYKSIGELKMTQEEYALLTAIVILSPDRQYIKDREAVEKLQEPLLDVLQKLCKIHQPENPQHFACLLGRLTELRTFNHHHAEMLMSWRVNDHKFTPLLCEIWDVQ
Method in brief: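 Cells (human HepG2) carry transiently transfected cis-promoter reporter transcription units. Compounds are incubated 24 h, total RNA is reverse-transcribed and amplified, and labelled fragments are resolved by capillary electrophoresis. Curves use DMSO as baseline.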

[7] = ATG_GRE_CIS: Attagene CIS-FACTORIAL HepG2 Assay for human Glucocorticoid Response Elements (GRE) (AID 2282947); conditions: HepG2 GRE cis-reporter, Attagene multiplex mRNA; actives raise or lower the signal
Method in brief: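 Transient MRTU transfection of human HepG2 liver cells; cis-regulated reporters report endogenous factors. 24 h dosing → RNA isolation → RT-PCR → 6-FAM primer extension → HpaI cut → CE fragment analysis. Bidirectional fit, DMSO negative control.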

[8] = ATG_ISRE_CIS: Attagene CIS-FACTORIAL HepG2 Assay for human Interferon Regulatory Factor 1 (IRF1) binding to an Interferon-Stimulated Response Element (ISRE) (AID 2282948); conditions: HepG2 ISRE cis-reporter (Attagene), mRNA transcription readout; actives raise or lower the signal
Method in brief: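 Transiently transfected HepG2 cells carrying cis-element reporter units, dosed 24 hours. Reporter mRNA quantified by RT-PCR, fluorescent primer extension, HpaI digestion and capillary electrophoresis. Bidirectional fitting relative to DMSO.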

[9] = ATG_M_32_CIS: Attagene CIS-FACTORIAL HepG2 Assay for M32 Transcription Factor (Internal Marker) (AID 2282949); conditions: HepG2 Attagene cis-factorial M32 reporter, mRNA; actives raise or lower the signal;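 note: background control marker of the multiplexed CIS panel rather than a real target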
Method in brief: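 Fluorescent capillary electrophoresis peaks of HpaI-digested, FAM-labelled RT-PCR reporter products give the signal. Source: transiently transfected human liver HepG2 cells, 24 h after chemical dosing; bidirectional fitting against DMSO.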

[10] = ATG_M_06_CIS: Attagene CIS-FACTORIAL HepG2 Assay for M06 Transcription Factor (Internal Marker) (AID 2282950); conditions: HepG2 Attagene CIS-FACTORIAL M06 internal marker reporter; actives raise or lower the signal
Method in brief: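 Cells (HepG2, transiently carrying cis-driven reporter units) receive chemical for 24 h before RNA isolation. Reporter cDNA is PCR-amplified, FAM-labelled by primer extension, HpaI-digested and sized on a capillary analyser.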

[11] = target: Hypoxia-inducible factor 1-alpha (Homo sapiens) (UniProt Q16665); experiment: ATG_HIF1a_CIS: Attagene CIS-FACTORIAL HepG2 Assay for human Hypoxia Inducible Factor 1 (HIF1A) (AID 2282951); conditions: HepG2 Attagene cis-factorial HIF1a reporter transcription; actives raise or lower the signal
Hypoxia-inducible factor 1-alpha (Homo sapiens), sequence (Q16665 whole entry, looked up): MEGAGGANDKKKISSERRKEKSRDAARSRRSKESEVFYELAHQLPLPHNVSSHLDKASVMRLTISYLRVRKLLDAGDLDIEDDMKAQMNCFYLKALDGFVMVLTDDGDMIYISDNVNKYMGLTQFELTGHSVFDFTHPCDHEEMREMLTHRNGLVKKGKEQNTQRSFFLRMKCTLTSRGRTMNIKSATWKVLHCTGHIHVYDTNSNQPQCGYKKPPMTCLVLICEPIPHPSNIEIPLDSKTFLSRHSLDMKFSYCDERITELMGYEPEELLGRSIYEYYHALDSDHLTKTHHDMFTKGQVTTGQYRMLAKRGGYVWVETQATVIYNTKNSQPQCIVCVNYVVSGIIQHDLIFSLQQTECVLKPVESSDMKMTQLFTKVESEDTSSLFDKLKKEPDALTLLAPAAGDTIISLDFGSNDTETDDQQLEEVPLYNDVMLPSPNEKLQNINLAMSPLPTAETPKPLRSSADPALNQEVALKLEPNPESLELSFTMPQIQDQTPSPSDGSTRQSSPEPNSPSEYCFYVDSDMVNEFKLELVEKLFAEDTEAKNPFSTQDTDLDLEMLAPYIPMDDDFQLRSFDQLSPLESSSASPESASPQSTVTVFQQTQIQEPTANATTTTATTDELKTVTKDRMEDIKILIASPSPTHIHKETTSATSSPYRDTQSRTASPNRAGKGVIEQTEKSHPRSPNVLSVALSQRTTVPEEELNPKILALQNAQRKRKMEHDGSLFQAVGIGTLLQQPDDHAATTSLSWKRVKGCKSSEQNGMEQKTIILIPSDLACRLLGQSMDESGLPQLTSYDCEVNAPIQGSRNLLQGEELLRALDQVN
Method in brief: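 Cis-element reporter constructs were transiently transfected into HepG2 cells, which were treated for 24 h; reporter RNA was reverse-transcribed, amplified, labelled and resolved by capillary electrophoresis.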

[12] = target: Hepatocyte nuclear factor 6 (Homo sapiens) (UniProt Q9UBC0); experiment: ATG_HNF6_CIS: Attagene CIS-FACTORIAL HepG2 Assay for human Hepatocyte Nuclear Factor 6 (HNF6) (AID 2282952); conditions: HepG2 Attagene cis-factorial HNF6 reporter transcription; actives raise or lower the signal
Hepatocyte nuclear factor 6 (Homo sapiens), sequence (Q9UBC0 whole entry, looked up): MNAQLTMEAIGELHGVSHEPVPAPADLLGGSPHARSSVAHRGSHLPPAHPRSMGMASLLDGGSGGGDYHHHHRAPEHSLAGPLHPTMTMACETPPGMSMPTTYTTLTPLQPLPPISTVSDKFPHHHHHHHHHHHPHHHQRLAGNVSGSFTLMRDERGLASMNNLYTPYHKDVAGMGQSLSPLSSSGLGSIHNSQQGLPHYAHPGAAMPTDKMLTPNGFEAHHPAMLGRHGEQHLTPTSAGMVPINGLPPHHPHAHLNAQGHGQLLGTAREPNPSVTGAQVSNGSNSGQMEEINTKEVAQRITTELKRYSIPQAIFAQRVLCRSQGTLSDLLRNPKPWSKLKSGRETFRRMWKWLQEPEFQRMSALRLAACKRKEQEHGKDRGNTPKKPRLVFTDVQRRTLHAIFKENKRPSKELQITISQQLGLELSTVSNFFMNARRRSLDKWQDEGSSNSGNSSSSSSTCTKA
Method in brief: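 Transiently transfected HepG2 cells expressing cis-regulated reporter transcription units were exposed to chemical for 24 h in a 24-well format. Reporter transcript abundance was determined by fluorescence capillary electrophoresis.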

[13] = target: Heat shock factor protein 1 (Homo sapiens) (UniProt Q00613); experiment: ATG_HSE_CIS: Attagene CIS-FACTORIAL HepG2 Assay for human Heat Shock Transcription Factor 1 (HSE) (AID 2282953); conditions: HepG2 HSE cis-reporter, Attagene RNA transcription; actives raise or lower the signal
Heat shock factor protein 1 (Homo sapiens), sequence (Q00613 whole entry, looked up): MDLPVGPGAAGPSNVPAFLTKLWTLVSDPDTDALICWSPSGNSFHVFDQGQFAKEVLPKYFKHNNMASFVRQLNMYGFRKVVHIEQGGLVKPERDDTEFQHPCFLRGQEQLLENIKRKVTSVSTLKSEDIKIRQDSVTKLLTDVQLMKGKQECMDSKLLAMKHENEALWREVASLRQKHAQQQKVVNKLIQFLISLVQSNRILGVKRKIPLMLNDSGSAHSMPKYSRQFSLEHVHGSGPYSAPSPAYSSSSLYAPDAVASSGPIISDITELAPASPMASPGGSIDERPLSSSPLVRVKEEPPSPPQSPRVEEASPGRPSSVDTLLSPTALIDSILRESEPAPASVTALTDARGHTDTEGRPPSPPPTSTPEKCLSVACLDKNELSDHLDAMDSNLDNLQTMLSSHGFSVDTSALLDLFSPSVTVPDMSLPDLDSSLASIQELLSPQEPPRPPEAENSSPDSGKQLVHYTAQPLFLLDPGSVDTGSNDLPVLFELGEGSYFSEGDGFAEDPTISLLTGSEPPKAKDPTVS
Method in brief: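 Liver-derived HepG2 cells carry transiently introduced multiple reporter units governed by cis promoters. Reporter RNA measured 24 h post-dose through reverse transcription, PCR amplification, fluorescent labelling and capillary electrophoresis, normalised to DMSO.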

[14] = ATG_PBREM_CIS: Attagene CIS-FACTORIAL HepG2 Assay for human Phenobarbital-responsive Enhancer Module (PBREM) (AID 2282955); conditions: HepG2 PBREM cis-reporter, Attagene multiplexed transcription; actives raise or lower the signal
Method in brief: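 Multiplexed cis-reporter readout in human hepatoma HepG2 cells; PBREM-regulated transcript quantified after 24 h exposure by fluorescent RT-PCR fragment analysis. Signal changes up or down fitted relative to DMSO.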

[15] = target: Paired box protein Pax-6 (Homo sapiens) (UniProt P26367); experiment: ATG_Pax6_CIS: Attagene CIS-FACTORIAL HepG2 Assay for human Paired Box 6 (PAX6) (AID 2282956); conditions: HepG2 CIS-FACTORIAL PAX6 reporter transcription, RNA readout; actives raise or lower the signal
Paired box protein Pax-6 (Homo sapiens), sequence (P26367 whole entry, looked up): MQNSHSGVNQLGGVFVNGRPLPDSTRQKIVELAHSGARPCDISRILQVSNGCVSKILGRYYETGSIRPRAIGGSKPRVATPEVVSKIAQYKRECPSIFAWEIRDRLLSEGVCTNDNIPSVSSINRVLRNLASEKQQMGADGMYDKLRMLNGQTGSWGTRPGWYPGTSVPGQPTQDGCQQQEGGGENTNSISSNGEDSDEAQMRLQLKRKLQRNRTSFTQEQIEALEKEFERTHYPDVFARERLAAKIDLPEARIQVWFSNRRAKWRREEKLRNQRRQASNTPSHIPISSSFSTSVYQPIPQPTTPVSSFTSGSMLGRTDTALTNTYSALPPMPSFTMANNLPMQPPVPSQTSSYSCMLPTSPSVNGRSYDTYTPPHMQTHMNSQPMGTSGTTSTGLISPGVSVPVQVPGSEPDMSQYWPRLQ
Method in brief: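 HepG2 cells transiently transfected with cis-promoter-driven multiplexed reporter units sensing endogenous transcription factor activity; 24 h chemical exposure. Reporter mRNA quantified by RT-PCR, 6-FAM labelling, HpaI digestion and capillary electrophoresis; bidirectional fit versus DMSO baseline.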

[16] = ATG_PXRE_CIS: Attagene CIS-FACTORIAL HepG2 Assay for human Pregnane X Receptor Element (PXRE) (AID 2282957); conditions: HepG2 Attagene CIS-FACTORIAL PXRE reporter, mRNA; actives raise or lower the signal
Method in brief: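 Cis-element reporter mRNA in human hepatoma HepG2 cells is measured 24 h post-dosing by RT-PCR, primer-extension labeling and capillary electrophoresis; gain or loss of signal is fitted relative to DMSO.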

[17] = ATG_PPRE_CIS: Attagene CIS-FACTORIAL HepG2 Assay for human Peroxisome Proliferator-activated Response Element (PPRE) (AID 2282958); conditions: HepG2 PPRE cis-element reporter, Attagene transcription factor profiling; actives raise or lower the signal
Method in brief: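 DMSO served as negative control and baseline for bidirectional curve fitting. Signal came from PPRE-regulated reporter mRNA in HepG2 cells, measured 24 h post-dosing by RT-PCR, 6-FAM primer extension and capillary electrophoresis.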

[18] = ATG_Sox_CIS: Attagene CIS-FACTORIAL HepG2 Assay for human SRY-box transcription factor (SOX) (AID 2282960); conditions: HepG2 Attagene cis-factorial SOX reporter, mRNA; actives raise or lower the signal
Method in brief: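 Fluorescence-labelled cDNA fragments from reporter transcripts, sized by CE, give the signal. Cells: HepG2, transiently transfected with cis-regulated reporter units. Exposure 24 h; DMSO negative control; bidirectional curve fitting.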

[19] = ATG_MRE_CIS: Attagene CIS-FACTORIAL HepG2 Assay for human Metal Responsive Element (MRE) (AID 2282954); conditions: HepG2 MRE cis-reporter transcription, Attagene multiplex; actives raise or lower the signal
Method in brief: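 Transient MRTU transfection of HepG2 (FuGene 6); 24 h dosing; total RNA → oligo(dT) RT, PCR, 6-FAM primer extension, HpaI cut, CE. Bidirectional fit vs DMSO.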

[20] = ATG_RORE_CIS: Attagene CIS-FACTORIAL HepG2 Assay for human RAR-related Orphan Receptor Element (RORE) (AID 2282959); conditions: HepG2 Attagene cis-factorial RORE reporter, mRNA; actives raise or lower the signal
Method in brief: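 Transfect HepG2 with MRTUs; treat 24 h; extract RNA; RT with oligo(dT); PCR with reporter-specific primers; 6-FAM primer extension; HpaI digest 2 h at 37 C; capillary electrophoresis. Fit vs DMSO, bidirectional.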

Measured: AC50

CCN(CC)C(=O)Cl
not listed: [19] | [20]
inactive: all other assays above

CC(=O)c1cc(C(C)(C)C)cc2c1CCC2(C)C
active: [2] 147 µM | [5] 143 µM | [7] 73.9 µM | [13] 64.4 µM | [19] 70.4 µM | [15] 26.9 µM | [16] 5.72 µM | [17] 29.4 µM
not listed: [6]
inactive: all other assays above

O=C(Nc1ccc2[nH]ccc2c1)c1cc2cc(F)ccc2n1Cc1cccc(F)c1
active: [6] 2.93 µM | [7] 17.6 µM | [8] 18.2 µM | [12] 18.3 µM | [13] 20.7 µM | [14] 17.3 µM | [15] 13.9 µM | [18] 16.8 µM
not listed: [16] | [19] | [20]
inactive: all other assays above

O=C(OC1CCCCC1)c1ccccc1C(=O)OC1CCCCC1
active: [6] 28.9 µM | [11] 11.2 µM | [19] 23.5 µM | [20] 8.39 µM
not listed: [8] | [16] | [17]
inactive: all other assays above

CC(=[OH+])/C=C(/C)[O-].CC(=[OH+])/C=C(/C)[O-].CC(=[OH+])/C=C(/C)[O-].[Al]
not listed: [10] | [14] | [16]
inactive: all other assays above

COS(=O)(=O)c1ccc(C)cc1
not listed: [14] | [16]
inactive: all other assays above

CN(CCCC(=O)c1cccnc1)N=O
active: [16] 27.2 µM
not listed: [8] | [20]
inactive: all other assays above

Source: PubChem BioAssay (EPA / NIEHS)
